Measured values: PubChem BioAssay AID1662 (Broad Institute, 2009)
The whole screen tested about 300,000 compounds, of which about 4,000 (1.3%) were called active. Only a selection was taken, and actives are over-represented in it overall. Values without a mark were called inactive.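 How the source made its calls: active means mean replicate score, as percent of positive control median, at least 50; inconclusive means mean below 50 but one replicate at or above 50; inactive means mean and every replicate below 50.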

experiment: kanamycin survival loss of SKKanGAS strain – BacTiter-Glo luminescence, streptokinase expression inhibitor project, primary screen (AID 1662);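 further: strain carries kanamycin resistance gene driven by streptokinase promoter and grows in 40 µg/ml kanamycin; loss of luminescence reflects streptokinase promoter inhibition or plain growth inhibition; 0% = median of DMSO wells and 100% = positive control at its reference dose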; details: S. pyogenes SKKanGAS, kanamycin growth, 6 h, at 7.5 µM, hits give high values

Compound | inhibition
Cc1nn(-c2ccccc2)c2sc(C(=O)N(Cc3ccco3)C(C)C(=O)NC(C)(C)C)cc12 (stereo not drawn) | 6.98%
COC(=O)N/N=C/c1ccc(-c2ccc(Cl)c(Cl)c2)o1 | -12.4%
C=CCn1c(C23CC4CC(CC(C4)C2)C3)n[nH]c1=S | 1.54%
CCCOc1ccc(C2NC(=O)NC(c3ccccc3)=C2C(C)=O)cc1OCC (stereo not drawn) | -8.73%
COc1cc(NS(=O)(=O)c2ccc(N=Cc3c(C)[nH]n(-c4ccccc4)c3=O)cc2)nc(OC)n1 | 7.41%
COc1ccc(C(CNC(=O)c2cccc(NS(=O)(=O)c3ccc(C)c(F)c3)c2)N2CCCC2)cc1 (stereo not drawn) | -16%
CCCCn1c(CCCNC(=O)CC)nc2ccccc21 | -0.548%
Cc1ccc(C)c(NC(=S)NNC(=O)c2csc(C)c2)c1 | -5.04%
COc1ccccc1OCC(=O)Nc1c2c(nn1-c1ccc(F)cc1)CS(=O)(=O)C2 | 74.3% (active)
N=c1ccn(CC(=O)NC(N)=O)c2ccccc12 | -5.02%
CN1CCN(C2Cc3ccc(Cl)cc3Sc3ccc(F)cc32)CC1 (stereo not drawn) | 68.7% (active)
O=C1Cc2ccccc2Sc2ccc(Cl)cc21 | 75% (active)
COC(C/C=C/C(=O)[C@@H](C)OCc1ccccc1)OC | -2.55%
COc1ccc(-c2oc3ncn(Cc4ccco4)c(=N)c3c2-c2ccc(OC)cc2)cc1 | 55% (active)
COc1ccc(N=Nc2ccc(O)c(P(=O)(c3ccccc3)c3ccccc3)c2)cc1 | 41.2%
O=C(N/N=C/c1cc(Cl)cc([N+](=O)[O-])c1O)C(O)(c1ccccc1)c1ccccc1 | 94.7% (active)
CCOC(=O)c1ccc(NC(=O)c2nc[nH]c2C(=O)NCc2ccccc2)cc1 | 18.8%
Cn1cccc1C(C#N)c1ccccc1C#N (stereo not drawn) | 0.367%
Cc1ccc(S(=O)(=O)N2CCOCC2)cc1C(=O)Nc1ccccc1N1CCCC1 | -4.42%
Cc1noc(C)c1CSCC(=O)Nc1ccc(Br)cc1Cl | 32.2%
CC(=O)NC(=S)NNC(=O)c1ccc(Br)cc1 | 79% (active)
Cc1scc(C(=O)NNC(=S)NCC(C)C)c1C | -0.356%
CC(OC(=O)CNC(=O)c1ccc(Cl)c([N+](=O)[O-])c1)C(=O)NCc1ccco1 (stereo not drawn) | -7.18%
O=C1NC(=Nc2ccc(Cl)cc2)SC1Cc1cccc(Cl)c1Cl (stereo not drawn) | 61.1% (active)

Compound | inhibition
CC1(C)Cc2c(sc(NC(=O)C(=O)NCC3CCCO3)c2C(=O)O)CO1 (stereo not drawn) | 2.62%
COc1ccc(-c2nn(-c3ccccc3)cc2/C=C2/SC(=S)N(CCCC(=O)O)C2=O)c(C)c1 | 46.2%
CCOc1ccc(C(=O)Nc2cc(Cl)ccc2-n2cncn2)cc1OC | -2.54%
CC(C)S(=O)(=O)c1csc(NC(=O)Nc2ccc(Cl)cc2)c1Cl | 60% (active)
c1ccc2sc(NN=C3CCCC3)nc2c1 | 18.5%
CCC(CC)c1nnc(NC(=O)C2CCN(C(=O)c3ccco3)CC2)s1 | -3.32%
C/C(=N\Nc1cccc(C(=O)O)c1)c1ccc2c(c1)Nc1ccccc1S2 | 0.801%
Cn1cccc1C(=O)N1CCc2ccccc2C1 | 10.2%
CC1Cc2cc(/C(O)=C3\C(=O)C(=O)N(Cc4cccnc4)C3c3ccccc3F)ccc2O1 (stereo not drawn) | 12.9%
CCc1nnc(NC(=O)c2sc3nc(C)cc(COC)c3c2N)s1 | 8.09%
Cc1nnc(SCC(=O)Nc2cccc(N)c2)n1-c1ccccc1 | 8.19%
Cc1ccc2cccc(S(=O)(=O)N3CCN(c4ccccc4F)CC3)c2n1 | -8.1%
O=C(O)/C=C/c1cn(Cc2ccccc2)nc1-c1cccs1 | 8.13%
C/C(=N\NC(=O)c1ccoc1C)c1ccccc1O | 4.94%
CC(=C1C(=O)c2ccccc2C1=O)N1CCN(c2ccccn2)CC1 | 1.02%
c1ccc(-c2nc(NCc3ccco3)c3ccccc3n2)cc1 | -7.68%
CCCCCCCCCCCCN1C(=O)CSC1c1cccnc1 (stereo not drawn) | 49.9% (active)
CSc1ncccc1C(=O)NCc1ccccc1Cl | -1.26%
CCOc1cc(/C=C(\C#N)c2nc(-c3cccs3)c(NC(C)=O)s2)ccc1O | 109% (active)
CCCC(=O)Nc1nc2ccc(NC(=O)c3c(F)c(F)c(OC)c(F)c3F)cc2s1 | 71.5% (active)
COc1ccc(-c2cc(=O)oc3cc(OC(C)C(=O)Nc4ccc(CN5CCOCC5)cc4)ccc23)cc1 (stereo not drawn) | 15.3%
C/C(=N\NC(=O)OC(C)(C)C)c1ccc[nH]1 | -6.42%
c1ccc(NCc2cccc3ccccc23)nc1 | 22.8%
CNC(=S)N/N=C/c1cn(Cc2ccc(C)cc2)c2ccccc12 | 53.8% (active)
